The values below come from PubChem BioAssay (NCATS).

One assay has as its system CRL-7250. Kind of assay: Cytotoxic Profiling of Annotated Libraries Using Quantitative High-Throughput Screening (AID 1296008). Also: nearly all actives have a fitted effect of over 60% in size. Conditions: Five cell lines viability, CellTiter-Glo ATP luminescence, 48-72 h; max response: active compounds read low. The method, boiled down: (§1)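 Cytotoxicity was measured as CellTiter-Glo ATP luminescence, read after 10 min at room temperature. Compound treatment of the cells lasted 48 or 72 hr at 37 degrees Celsius in a qHTS format.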
Background: ATP-based viability assays read luminescence as a measure of living cells.

The next assay has as its system HEK293. The description is as above. Conditions: Five cell lines viability, CellTiter-Glo ATP luminescence, 48-72 h; max response: active compounds read low. The method, boiled down: as §1
The test system of assay [1] is HaCat. Described as above. Conditions: Five cell lines viability, CellTiter-Glo ATP luminescence, 48-72 h; max response: active compounds read low. The method, boiled down:
as §1

A further assay has as its system KB-3-1. Described as above. Conditions: Five cell lines viability, CellTiter-Glo ATP luminescence, 48-72 h; max response: active compounds read low. In outline:
as §1

Assay [2] has as its system NIH3T3. The assay is described as above. Conditions: Five cell lines viability, CellTiter-Glo ATP luminescence, 48-72 h; max response: active compounds read low. In outline: as §1
In another assay the test system is MCC-13. Nature of the assay: qHTS assay to identify novel small-molecules to repurpose for Merkel cell carcinoma treatment (AID 1296009). Also: nearly all actives have a fitted effect of over 60% in size. Conditions: MCC and control cell lines, CellTiter-Glo viability, 72 h; series mostly up to 46 µM. In outline: (§2)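 Cell viability, measured as CellTiter-Glo luminescence, was normalized between DMSO and no-cell wells. The cells had been exposed to 8- or 11-point compound dilutions for 72 hr at 37 degree celsius.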
A general note: In qHTS, concentration-response curves come from the screen itself.

The subject of the next assay is MKL-1. The description is as above. Conditions: MCC and control cell lines, CellTiter-Glo viability, 72 h; series mostly up to 46 µM. In outline: as §2
Another assay concerns MKL-2. Described as above. Conditions: MCC and control cell lines, CellTiter-Glo viability, 72 h; series mostly up to 46 µM. The method, boiled down:
as §2

A further assay concerns WaGa. The description is as above. The conditions noted are these: MCC and control cell lines, CellTiter-Glo viability, 72 h; series mostly up to 46 µM. The method, boiled down: as §2
Another assay deals with C33A. Nature of the assay: Primary qHTS to identify gynecologic anti-cancer compounds using libraries of approved drugs and bioactive compounds (AID 1345084). Also: nearly all actives have a fitted effect of over 55% in size. The conditions noted are these: Gynecologic cancer cell panel viability, ATPlite luminescence, 48 h; series mostly up to 57.5 µM. The method, boiled down:
(§3)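 Cells, 1,000 per well, were allowed to settle for 16 h at 37 C before compound addition. Five concentrations were tested for 48 h, and viability was read by ATPlite luminescence after 15 min at room temperature.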

The next assay deals with CASKI. Described as above. Conditions: Gynecologic cancer cell panel viability, ATPlite luminescence, 48 h; series mostly up to 57.5 µM. In outline: as §3
The subject of the next assay is Es-2. The description is as above. Conditions: Gynecologic cancer cell panel viability, ATPlite luminescence, 48 h; series mostly up to 57.5 µM. The method, boiled down:
as §3

A further assay deals with HeLa. The description is as above. The conditions noted are these: Gynecologic cancer cell panel viability, ATPlite luminescence, 48 h; series mostly up to 57.5 µM. The method, boiled down: as §3
In another assay the test system is MCC-26. Kind of assay: qHTS assay to identify novel small-molecules to repurpose for Merkel cell carcinoma treatment (AID 1296009). Also: nearly all actives have a fitted effect of over 60% in size. Conditions: MCC and control cell lines, CellTiter-Glo viability, 72 h; series mostly up to 46 µM. The method, boiled down: as §2
A further assay relates to CAOV3. Kind of assay: Primary qHTS to identify gynecologic anti-cancer compounds using libraries of approved drugs and bioactive compounds (AID 1345084). Also: nearly all actives have a fitted effect of over 55% in size. Conditions: Gynecologic cancer cell panel viability, ATPlite luminescence, 48 h; series mostly up to 57.5 µM. The method, boiled down: as §3
For another assay, the system named is UISO. Kind of assay: qHTS assay to identify novel small-molecules to repurpose for Merkel cell carcinoma treatment (AID 1296009). Also: nearly all actives have a fitted effect of over 60% in size. Conditions: MCC and control cell lines, CellTiter-Glo viability, 72 h; series mostly up to 46 µM. The method, boiled down:
as §2

The next assay concerns HEK293T. The assay is described as above. Conditions: MCC and control cell lines, CellTiter-Glo viability, 72 h; at 44.8 µM (top of the series) unless noted. In outline:
as §2

In assay [3] the test system is HACAT. Described as above. The conditions noted are these: MCC and control cell lines, CellTiter-Glo viability, 72 h; at 44.8 µM (top of the series) unless noted. The method, boiled down:
as §2

In assay [4] the test system is NIH3T3. Described as above. The conditions noted are these: MCC and control cell lines, CellTiter-Glo viability, 72 h; series mostly up to 44.8 µM. The method, boiled down: as §2

“And” between values parts separate entries of the source, which are not always exact repeats. Equal values may be shown once. Results filed as inconclusive are left out. Values without a mark were called inactive. The source made the active and inactive calls. Calls follow the shape of the dose curve; as a rule, active = well fitted curve in the direction sought with a large enough effect; inconclusive = small, poorly fitted or top-dose-only effect, or another doubt; inactive = no such curve, though single readings can be large; an effect the other way counts as inactive or inconclusive.
% is scaled to controls: 0 for no effect and ±100 for the full control effect; potency is read from the fitted curve at half-maximal effect.

As for `Cc1c(C(=O)Nc2ccc(N3C[C@@H](C)O[C@@H](C)C3)nc2)cccc1-c1ccc(OC(F)(F)F)cc1`, the results for the max response in the assay with CRL-7250 and in the assay with KB-3-1 were -6.66% and -8.91%, respectively. For the same compound, the Potency with HEK293 was 5.26 µM (active); in the assay on HaCat [1], 9.35 µM (active); in the assay with NIH3T3 [2] it was 20.9 µM (active). Besides, the Potency result in the assay with MCC-13, in the assay with MKL-1, in the assay with MKL-2, in the assay on WaGa, with C33A and in the assay on CASKI was “inactive” in each case. Besides, the Potency entry with Es-2 and in the assay on HeLa was “inactive” in each case.
On to `N#CC1(c2cccc(C(=O)Nc3cc(Oc4ccc5nc(NC(=O)C6CC6)sc5n4)ccc3F)c2Cl)CC1`, for which the Potency was 5.17 µM (active) in the assay on CRL-7250; 13.2 µM (active) and 6.51 µM (active) with HEK293; 26.4 µM (active) and 20.6 µM (active) in the assay on HaCat [1]; 3.32 µM (active) and 3.26 µM (active) in the assay on NIH3T3 [2]; 16.6 µM (active) in the assay with MCC-13; 11.8 µM (active) in the assay on MCC-26. Besides, the Potency in the assay on CAOV3 was 11.2 µM (active). In the assay on KB-3-1, the max response was -20.5% and -13.3%. Moreover, the Potency result with MKL-1, in the assay with MKL-2, in the assay with C33A and in the assay on HeLa was “inactive” in each case.
In the case of `CCc1cccc(CC)c1NC(=O)N1Cc2[nH]nc(NC(=O)c3ccc(N4CCN(C)CC4)cc3)c2C1`, the Potency was 16.6 µM (active) and 10.3 µM (active) in the assay on CRL-7250; 8.2 µM (active) with HEK293; 26.4 µM (active) and 18.4 µM (active) with HaCat [1]; 7.43 µM (active) and 4.61 µM (active) in the assay with KB-3-1; 13.2 µM (active) in the assay with NIH3T3 [2]; 20.9 µM (active) in the assay with MCC-26. In addition, in the assay on HeLa, the Potency was 3.16 µM (active). The Potency entry with MCC-13, with MKL-2, in the assay with UISO, with C33A and in the assay with Es-2 was “inactive” each time.
For `Cn1cc(-c2ccc3nnc(Sc4ccc5ncccc5c4)n3n2)cn1`, the figures for the max response with CRL-7250, in the assay on HaCat [1] and with KB-3-1 were -0.0054%, 1.95% and 3.63%, respectively. The outcome in the assay on HEK293 and in the assay with HEK293T was inactive. The Potency result in the assay on MCC-13, with MCC-26, in the assay on MKL-1, with MKL-2, in the assay on UISO and in the assay on WaGa was “inactive” throughout.
For the compound `CCC=CC[C@H]1C(=O)CC[C@@H]1CC(=O)OC`, the max response in the assay with CRL-7250 was -0.832%; in the assay with HEK293, 3.57%. For the same compound, the result in the assay with HaCat [1], in the assay with KB-3-1 and in the assay on HACAT [3] was inactive. Further, the Potency result with MCC-13, with MCC-26, in the assay with MKL-1, in the assay with MKL-2, in the assay with UISO and in the assay on WaGa was “inactive” each time.
With `Cc1cccc2c1CC[C@H](CN1CCC(c3c(Cl)cccc3Cl)CC1)C[C@@H]2O`, the max response in the assay on CRL-7250 was -6.89% and 0.148%; in the assay on HaCat [1], 1.39%; with KB-3-1, -8.1%; with NIH3T3 [2], -20.2%. For the same compound, the Potency in the assay on HEK293 is 14.6 µM (active). Besides, the Potency result in the assay with MCC-26, in the assay on MKL-1, in the assay with MKL-2, with WaGa, in the assay with C33A and with CAOV3 was “inactive” in each case. Further, the Potency result in the assay with CASKI and in the assay on Es-2 was “inactive” each time.
For the compound `CC(C)CN(C[C@@H](O)[C@H](Cc1ccccc1)NC(=O)O[C@H]1CO[C@H]2OCC[C@H]21)S(=O)(=O)c1ccc(N)cc1`, the max response was -22% in the assay with CRL-7250, -18.9% in the assay on HEK293 and -16.8% in the assay with HaCat [1]. Moreover, the result with KB-3-1 and with NIH3T3 [2] was inactive. For the same compound, the Potency entry in the assay with MCC-13, in the assay on MCC-26, in the assay with NIH3T3 [4] and in the assay with UISO was “inactive” each time.
Regarding `O=c1[nH]nc(OCCCc2ccc(Cl)cc2)c(NCc2cccnc2)c1Br`, the Potency was 6.51 µM (active) in the assay with CRL-7250; 3.32 µM (active) and 7.31 µM (active) in the assay with HEK293; 20.9 µM (active) in the assay on HaCat [1]; 23.5 µM (active) in the assay on MKL-1; 14.8 µM (active) in the assay with MKL-2. The max response is 3.09% in the assay on KB-3-1; 1.68% and -21.7% with NIH3T3 [2]. The Potency result in the assay on MCC-26, in the assay on Es-2 and with HeLa was “inactive” in each case.
For the compound `CC(C)=CCCC(C)=CCCC(C)=CCCC(C)=CCCC(C)=CCCC(C)=CCCC(C)=CCCC(C)=CCCC(C)=CCO`, the max response in the assay with CRL-7250 is 0.939%; in the assay on HEK293, -3.76%; in the assay on HaCat [1], 1.51%; with KB-3-1, 4.17%; in the assay on NIH3T3 [2] it was -3.52%. The Potency result in the assay on MCC-13, in the assay on MKL-1, with MKL-2, in the assay on UISO and with WaGa was “inactive” each time.
Consider `CC(C)CN(C[C@H](O)[C@H](Cc1ccccc1)NC(=O)O[C@H]1CCOC1)S(=O)(=O)c1ccc(N)cc1`, for which the max response was 0.909% in the assay with CRL-7250, -14.4% in the assay with HEK293, -15.1% in the assay on HaCat [1] and 1.75% in the assay with NIH3T3 [2]. In addition, the outcome in the assay on KB-3-1 was inactive. In addition, the Potency entry in the assay on MCC-13, with MCC-26, in the assay with MKL-1, in the assay with MKL-2, with UISO and in the assay with WaGa was “inactive” each time.
As for `CC(C)C[C@@H](N)[C@H](O)C(=O)N[C@H](C(=O)N[C@H](C(=O)N[C@@H](CC(=O)O)C(=O)O)C(C)C)C(C)C`, the max response is 3.99% in the assay with CRL-7250; 3.01% in the assay on HEK293; 1.98% in the assay on HaCat [1]; 4.23% in the assay on KB-3-1; 1.99% with NIH3T3 [2]. Moreover, the Potency result in the assay with MCC-13, in the assay with MCC-26, in the assay on MKL-1, in the assay on MKL-2, in the assay on UISO and in the assay on WaGa was “inactive” throughout.
Regarding `COc1cc(N2CCN(C)CC2)ccc1Nc1nc(N)c(C(=O)c2c(Cl)cccc2Cl)s1`, the max response is -21% in the assay with CRL-7250 and -5.11% in the assay on KB-3-1. The Potency in the assay with HEK293 is 23.5 µM (active). In addition, the compound was called inactive with HaCat [1] and in the assay on HACAT [3]. In addition, the Potency entry in the assay on MCC-13, with MCC-26, in the assay on MKL-1, in the assay on MKL-2, in the assay on UISO and in the assay with WaGa was “inactive” in each case.
As to `CC1(COc2ccc3c(c2)ncn3-c2ccc3cccc(N4CCC(N)CC4)c3n2)COC1`, the Potency was 11.6 µM (active) in the assay with CRL-7250; 7.43 µM (active) and 8.2 µM (active) in the assay with HEK293; 20.6 µM (active) in the assay with HaCat [1]; 5.9 µM (active) in the assay on KB-3-1; 2.96 µM (active) with NIH3T3 [2]; 18.7 µM (active) in the assay on MCC-13. The Potency was 18.7 µM (active) in the assay on MKL-2, 28.2 µM (active) in the assay with Es-2 and 20 µM (active) with HeLa.
